Results: PubChem BioAssay AID1159580 (chemical genetic matrix, 2015)
“And” between values parts separate entries of the source, which are not always exact repeats. Identical values can stand only once. Among all 5,500 compounds or so, about 2,000 (36%) were called active. Another 18% or so got no clear call; they are omitted. No stated cut-off is given here; in the data, active means normalized growth mostly below about 0.91 (no sharp cut-off); inconclusive means no clear call, values can overlap the other calls; inactive means mostly above about 0.92. The list shows a part of the results.

Assay: chemical genetic growth profiling, strain panel (AID 1159580);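 further: tested at 20 µM; growth read once vehicle control cultures reached saturation at 30 °C; 1 = growth at the plate median or of vehicle wells; lower values mean less growth of the strain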
Conditions: S. cerevisiae deletion strains, growth OD

Measured: normalized growth

COc1cc(C)c2c(c1C=O)Oc1c(c(C)c(O)c3c1C(O)OC3=O)OC2=O (stereo not drawn)
inactive: locus YAL013W, strain DEP1, hits give low values 1 | locus YAL021C, strain ccr4, hits give low values 1.01 | locus YAL026C, strain drs2, hits give low values 1.02 | locus YAL030W, strain snc1, hits give low values 1.02 | locus YBL061C, strain skt5, hits give low values 1.02 | locus YBR009C, strain hhf1, hits give low values 1.03 | locus YBR021W, strain FUR4, hits give low values 1.01 | locus YBR023C, strain chs3, hits give low values 1.05 | locus YBR171W, strain sec66, hits give low values 1.02 | locus YBR229C, strain ROT2, hits give low values 0.949 | locus YBR231C, strain swc5, hits give low values 1.01 | locus YBR279W, strain paf1, hits give low values 1.01 | locus YCL011C, strain gbp2, hits give low values 1.03 | locus YCL016C, strain dcc1, hits give low values 1.03 | locus YCL029C, strain bik1, hits give low values 0.984 | locus YCL061C, strain MRC1, hits give low values 1.02 | locus YCL069W, strain vba3, hits give low values 1.01 | locus YCR088W, strain abp1, hits give low values 1.01 | locus YDL005C, strain med2, hits give low values 0.946 | locus YDL035C, strain GPR1, hits give low values 0.965 | locus YDL040C, strain nat1, hits give low values 1.01 | locus YDL074C, strain BRE1, hits give low values 0.959 | locus YDL101C, strain DUN1, hits give low values 0.99 | locus YDL185W, strain tfp1, hits give low values 0.972 | locus YDL192W, strain arf1, hits give low values 0.984 | locus YDR001C, strain nth1, hits give low values 1.01 | locus YDR069C, strain doa4, hits give low values 1 | locus YDR101C, strain arx1, hits give low values 0.981 | locus YDR137W, strain rgp1, hits give low values 1.06 | locus YDR150W, strain NUM1, hits give low values 0.994 | locus YDR159W, strain sac3, hits give low values 1.02 | locus YDR162C, strain NBP2, hits give low values 0.941 | locus YDR195W, strain ref2 0.924 | locus YDR297W, strain sur2, hits give low values 1.01 | locus YDR318W, strain mcm21, hits give low values 1 | locus YDR334W, strain swr1, hits give low values 1 | locus YDR335W, strain msn5, hits give low values 1.01 | locus YDR388W, hits give low values 0.997 | locus YDR392W, strain spt3, hits give low values 1 | locus YDR502C, strain sam2, hits give low values 1.04 | locus YEL003W, strain gim4, hits give low values 1.02 | locus YEL037C, strain rad23, hits give low values 1.02 | locus YEL061C, strain CIN8 (second series), hits give low values 1 | locus YEL061C, strain CIN8, hits give low values 0.974 | locus YER015W, strain faa2, hits give low values 1.01 | locus YER016W, strain bim1, hits give low values 1.02 | locus YER110C, hits give low values 0.981 | locus YER111C, strain swi4, hits give low values 1.01 | locus YER155C, strain BEM2 (second series), hits give low values 1.02 | locus YER155C, strain BEM2, hits give low values 0.995 | locus YER167W, strain BCK2, hits give low values 0.986 | locus YFR010W, strain ubp6, hits give low values 1.02 | locus YGL078C, strain dbp3, hits give low values 1.02 | locus YGL086W, strain mad1, hits give low values 1.01 | locus YGL167C, strain pmr1, hits give low values 1.01 | locus YGL173C, strain kem1, hits give low values 1.03 | locus YGL227W, strain vid30, hits give low values 1.02 | locus YGL240W, strain doc1, hits give low values 1.08 | locus YGL248W, strain PDE1, hits give low values 1.02 | locus YGL253W, strain hxk2, hits give low values 1.02 | locus YGR135W, strain pre9, hits give low values 1.06 | locus YGR252W, strain gcn5, hits give low values 1.05 | locus YHR013C, strain ard1, hits give low values 1.05 | locus YHR027C, strain rpn1, hits give low values 1.01 | locus YHR030C, strain SLT2, hits give low values 0.992 and 0.99 | locus YHR079C, strain IRE1 (second series), hits give low values 0.991 | locus YHR079C, strain IRE1, hits give low values 0.994 | locus YHR094C, strain hxt1, hits give low values 0.982 | locus YHR129C, strain ARP1, hits give low values 0.984 | locus YHR142W, strain chs7, hits give low values 1.05 | locus YHR200W, strain rpn10, hits give low values 0.999 | locus YIL066C, strain RNR3, hits give low values 0.97 | locus YIL073C, strain SPO22, hits give low values 1.06 | locus YIL125W, strain kgd1, hits give low values 0.984 | locus YIR030C, strain dcg1, hits give low values 0.982 | locus YJL092W, strain hpr5, hits give low values 1.01 | locus YJL095W, strain BCK1 (second series), hits give low values 1.02 | locus YJL095W, strain BCK1, hits give low values 1.08 and 0.976 | locus YJL115W, strain asf1, hits give low values 1 | locus YJL129C, strain trk1, hits give low values 1.03 | locus YJL134W, strain LCB3, hits give low values 0.986 | locus YJL154C, strain vps35, hits give low values 1.02 | locus YJL164C, strain tpk1, hits give low values 1.03 | locus YJL166W, strain qcr8, hits give low values 1.03 | locus YJL168C, strain set2, hits give low values 0.993 | locus YJL187C, strain SWE1 (second series), hits give low values 0.988 | locus YJL187C, strain SWE1, hits give low values 1.02 | locus YJR066W, strain TOR1, hits give low values 0.919 | locus YKL009W, strain mrt4, hits give low values 0.948 | locus YKL068W, hits give low values 0.983 | locus YKL085W, strain MDH1 (second series), hits give low values 0.968 | locus YKL085W, strain MDH1, hits give low values 0.968 | locus YKL160W, strain elf1, hits give low values 1.03 | locus YKL190W, strain CNB1, hits give low values 0.989 | locus YKR001C, strain vps1, hits give low values 0.991 | locus YKR026C, strain gcn3, hits give low values 1.01 | locus YKR091W, strain srl3, hits give low values 1.01 | locus YLL001W, strain dnm1, hits give low values 1.01 | locus YLL026W, hits give low values 1.02 | locus YLL041C, strain sdh2, hits give low values 1.01 | locus YLR027C, strain aat2, hits give low values 1 | locus YLR039C, strain RIC1, hits give low values 1.01 | locus YLR058C, strain SHM2, hits give low values 0.966 | locus YLR102C, strain apc9, hits give low values 0.986 | locus YLR113W, strain HOG1, hits give low values 0.956 | locus YLR221C, strain rsa3, hits give low values 1.03 | locus YLR258W, strain gsy2, hits give low values 1.03 | locus YLR262C, strain YPT6 (second series), hits give low values 1.06 | locus YLR268W, strain sec22, hits give low values 0.975 | locus YLR320W, strain mms22, hits give low values 1.06 | locus YLR330W, strain CHS5, hits give low values 0.983 | locus YLR342W, strain FKS1 (second series), hits give low values 0.99 | locus YLR342W, strain FKS1, hits give low values 1.03 | locus YLR357W, strain rsc2, hits give low values 0.997 | locus YLR370C, strain arc18, hits give low values 1.02 | locus YLR371W, strain rom2, hits give low values 0.972 | locus YLR384C, strain iki3, hits give low values 1.01 | locus YLR418C, strain cdc73, hits give low values 1.05 | locus YML016C, strain PPZ1, hits give low values 0.985 | locus YML032C, strain rad52, hits give low values 0.985 | locus YML120C, strain ndi1, hits give low values 1.02 | locus YML124C, strain tub3, hits give low values 0.996 | locus YMR058W, strain fet3, hits give low values 0.996 | locus YMR078C, strain ctf18, hits give low values 0.995 | locus YMR125W, strain sto1, hits give low values 0.999 | locus YMR129W, hits give low values 1.01 | locus YMR205C, strain PFK2, hits give low values 1.03 | locus YMR223W, strain ubp8, hits give low values 1 | locus YMR231W, strain pep5, hits give low values 1.02 | locus YMR307W, strain GAS1, hits give low values 0.922 | locus YNL067W, strain RPL9B, hits give low values 1 | locus YNL071W, strain lat1, hits give low values 1.02 | locus YNL128W, strain TEP1, hits give low values 0.918 | locus YNL183C, strain NPR1, hits give low values 0.935 | locus YNL209W, strain ssb2, hits give low values 1 | locus YNL233W, strain BNI4, hits give low values 1.02 | locus YNL248C, strain rpa49, hits give low values 1.05 | locus YNL250W, strain rad50, hits give low values 0.984 | locus YNL271C, strain bni1, hits give low values 0.989 | locus YNL298W, strain CLA4, hits give low values 0.987 | locus YNL307C, strain MCK1, hits give low values 1 | locus YNL322C, strain KRE1 (second series), hits give low values 1.01 | locus YNR049C, strain mso1, hits give low values 1.02 | locus YNR052C, strain pop2, hits give low values 1.02 | locus YOL012C, strain htz1 0.777 | locus YOL147C, strain pex11, hits give low values 0.991 | locus YOR001W, strain rrp6, hits give low values 1.03 | locus YOR061W, strain CKA2, hits give low values 0.952 | locus YOR069W, strain VPS5, hits give low values 0.992 | locus YOR070C, strain gyp1, hits give low values 1.01 | locus YOR080W, strain dia2, hits give low values 1.02 | locus YOR083W, strain WHI5, hits give low values 1.03 | locus YOR106W, strain vam3, hits give low values 1.03 | locus YOR136W, strain idh2, hits give low values 0.987 | locus YOR144C, strain elg1, hits give low values 0.99 | locus YOR184W, strain ser1, hits give low values 0.959 | locus YOR231W, strain MKK1, hits give low values 0.975 | locus YOR265W, strain rbl2, hits give low values 1.01 | locus YOR270C, strain vph1, hits give low values 1.15 | locus YOR290C, strain snf2, hits give low values 1.01 | locus YOR316C, strain cot1, hits give low values 1 | locus YPL051W, strain arl3, hits give low values 1.04 | locus YPL055C, strain LGE1, hits give low values 0.899 | locus YPL078C, strain atp4, hits give low values 1.03 | locus YPL106C, strain sse1, hits give low values 1.02 | locus YPL240C, strain hsp82, hits give low values 1.01 | locus YPL241C, strain CIN2, hits give low values 0.995 | locus YPL256C, strain CLN2, hits give low values 0.974 | locus YPR119W, strain clb2, hits give low values 1 | locus YPR141C, strain kar3, hits give low values 0.979 | locus YPR163C, strain tif3, hits give low values 1 | locus YPR167C, strain met16, hits give low values 1.02 | strain wtn01, hits give low values 0.976
